Compounds without any hit were thinned out: in the full panel of roughly 83,000, 20% have a hit.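 Single-dose data. Exposure time 48 hours. Values below 10 considered active.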 Unmarked numbers belong to inactive results. Calls of active or inactive are those of the source.

Among the test systems are T-47D breast; BT-549 breast; MDA-MB-435 melanoma; SW-620 colon; MCF7 breast; HCT-116 colon; HCC-2998 colon; KM12 colon.
What all share (assay): NCI-60 one-dose screen, 48 h (100 = growth as untreated, 0 = no growth, -100 = all killed)
What all share (details): 10 µM unless noted

For `CCN(CC)S(=O)(=O)c1ccc(OC)c(NC(=O)c2[nH]c(C)c3c2CCCCC3=O)c1`, the growth with T-47D breast was 16.6%; in the experiment with BT-549 breast, 59.8%; in the experiment with MDA-MB-435 melanoma, 31.3%; with SW-620 colon, 67%; in the experiment with MCF7 breast it was 19%; in the experiment on HCT-116 colon, 33.7%. Moreover, the values for the growth in the experiment on HCC-2998 colon and in the experiment on KM12 colon were 42.3% and 47.9%, respectively.
As for `CC(=O)Nc1ccc(-n2c(O)c(/C=N/NC(=O)Cc3ccccc3Nc3c(Cl)cccc3Cl)sc2=S)cc1`, the growth was 80.6% in the experiment on T-47D breast; 104% in the experiment with BT-549 breast; 109% in the experiment with MDA-MB-435 melanoma; 96.5% in the experiment with SW-620 colon; 92.3% in the experiment with MCF7 breast; 95.3% in the experiment on HCT-116 colon. Also, the growth is 106% in the experiment with HCC-2998 colon and 105% in the experiment on KM12 colon.
For `Oc1ccc(N=Cc2ccccc2O)cc1`, the growth with T-47D breast is 89.4%; in the experiment with BT-549 breast it was 78.3%; in the experiment on MDA-MB-435 melanoma, 110%; in the experiment with SW-620 colon, 99.1%; in the experiment on MCF7 breast, 92.8%; with HCT-116 colon, 98.8%. For the same compound, the growth in the experiment with HCC-2998 colon was 116%; in the experiment on KM12 colon it was 88.8%.
As for `C=CC(=O)Nc1cccc(-c2nc(SC)nc(NCCc3ccc(OC)c(OC)c3)c2C#N)c1`, the growth in the experiment with T-47D breast was 8.57% (active); in the experiment on BT-549 breast, 25%; in the experiment with MDA-MB-435 melanoma it was 24.2%; with SW-620 colon it was 80.8%; with MCF7 breast it was 16.5%; with HCT-116 colon, 31.4%. The growth was 87.1% in the experiment on HCC-2998 colon and 64.6% with KM12 colon.
Consider `Cc1ccc(OC(=O)c2ccc(Cl)cc2)cc1`, for which the growth in the experiment on T-47D breast was 103%; in the experiment on BT-549 breast, 100%; in the experiment on MDA-MB-435 melanoma it was 99.1%; in the experiment on SW-620 colon, 87.3%; in the experiment on MCF7 breast it was 102%; in the experiment with HCT-116 colon, 57.9%. For the same compound, the growth in the experiment with HCC-2998 colon was 95.3%; with KM12 colon, 104%.
Regarding `C=CCSSc1ncnc2c1ncn2C1OC(CO)C(O)C1O` (stereo not given), the growth with T-47D breast is 24.3%; in the experiment on BT-549 breast, 54.8%; in the experiment on MDA-MB-435 melanoma it was 22.5%; with SW-620 colon, 53.8%; in the experiment with MCF7 breast, 4.74% (active); with HCT-116 colon it was 22.4%. In addition, the growth with HCC-2998 colon was 35.1%; with KM12 colon it was 37.1%.
For the compound `Cc1nn(-c2ccc(F)cc2)c2ncnc(Oc3ccc(NC(=O)Nc4ccc(Cl)c(C(F)(F)F)c4)cc3)c12`, the growth is 94.6% in the experiment on T-47D breast; 111% in the experiment with BT-549 breast; 104% in the experiment on MDA-MB-435 melanoma; 100% in the experiment with SW-620 colon; 96.2% with MCF7 breast; 102% with HCT-116 colon. Besides, the growth was 99.2% in the experiment with HCC-2998 colon and 108% in the experiment with KM12 colon.
On to `C=C1C(=O)O[C@H]2[C@H]1CC/C(C=Nc1ccc(C(F)(F)F)cc1N)=C\CC[C@@]1(C)O[C@@H]21`, for which the growth is 14.8% in the experiment on T-47D breast; 16.3% in the experiment with BT-549 breast; 0.426% (active) with MDA-MB-435 melanoma; -32% (active) in the experiment with SW-620 colon; 10.7% with MCF7 breast; -77.1% (active) in the experiment on HCT-116 colon. The growth in the experiment with KM12 colon was 20.3%.
With `Clc1ccc2nc3nc4ccc[nH]c4cc3c2c1`, the growth is 22% in the experiment with T-47D breast; 97.7% in the experiment on BT-549 breast; 103% in the experiment on MDA-MB-435 melanoma; 102% in the experiment with SW-620 colon; 6.54% (active) with MCF7 breast; 96.9% with HCT-116 colon. The growth is 70.6% in the experiment with HCC-2998 colon and 63% in the experiment on KM12 colon.
As for `O=C1c2c(O)cc(O)cc2-c2c(-c3ccc(O)cc3)oc3cc(O)cc1c23`, the growth is 8.47% (active) in the experiment with T-47D breast; 50.8% with BT-549 breast; 52.9% in the experiment on MDA-MB-435 melanoma; 45.3% in the experiment on SW-620 colon; 33.2% in the experiment on MCF7 breast; 32.5% in the experiment with HCT-116 colon. In the experiment with KM12 colon, the growth is 58.3%.
Take `COc1ccc2c(c1)CC/C(=C\c1cncc(Br)c1)C2=O`: the growth is 66.1% in the experiment on T-47D breast; 95.7% with BT-549 breast; 82.7% with MDA-MB-435 melanoma; 42.6% in the experiment on SW-620 colon; 39.3% in the experiment on MCF7 breast; 65.8% in the experiment with HCT-116 colon. The growth with KM12 colon was 63.7%.
In the case of `CC/C=C\C[C@H]1C/C=C2/C(=O)C=C[C@H]2C/C=C\CCCC(=O)O1`, the growth with T-47D breast is 27.4%; with BT-549 breast it was 32%; in the experiment on MDA-MB-435 melanoma, 9.04% (active); in the experiment with SW-620 colon, 25.4%; in the experiment on MCF7 breast, 46.2%; in the experiment with HCT-116 colon it was -41.9% (active). Also, the growth in the experiment on KM12 colon was -3.28% (active).
For the compound `COc1ccc(CN2c3ccccc3Sc3ccccc32)cc1O`, the growth in the experiment on T-47D breast is 27.5%; in the experiment with BT-549 breast, 54.5%; in the experiment on MDA-MB-435 melanoma, 0.932% (active); in the experiment with SW-620 colon it was 31%; with MCF7 breast, 26%; with HCT-116 colon, 12.9%. In addition, the growth in the experiment on KM12 colon is 17.6%.
`CC/C=C\C/C=C\C[C@H]1C/C=C2/C(=O)C=C[C@@H]2C/C=C\CCC(=O)O1`: the growth in the experiment on T-47D breast is 23.4%; in the experiment with BT-549 breast, -3.33% (active); in the experiment with MDA-MB-435 melanoma, 0.314% (active); with SW-620 colon, 8.89% (active); with MCF7 breast it was 26.1%; in the experiment on HCT-116 colon, -48.7% (active). Also, the growth with KM12 colon was -27.8% (active).
Turning to `CC(=O)c1cc(C(=O)c2ccc3c(c2)Sc2ccccc2N3)n2ccccc12`, the growth was 43% in the experiment on T-47D breast; 45.8% in the experiment with BT-549 breast; -9.84% (active) in the experiment on MDA-MB-435 melanoma; 23.9% in the experiment with SW-620 colon; 24.7% with MCF7 breast; 0.708% (active) in the experiment with HCT-116 colon. For the same compound, in the experiment on KM12 colon, the growth is 9.91% (active).
With `CCOc1nc(-c2ccccc2)cc2c(O)c(C(=O)N/N=C/c3ccc(O)cc3O)[nH]c(=O)c12`, the growth in the experiment on T-47D breast was 34.3%; in the experiment on BT-549 breast, 58.9%; in the experiment on MDA-MB-435 melanoma it was 48.3%; in the experiment with SW-620 colon, 44.6%; in the experiment on MCF7 breast, 46.3%; with HCT-116 colon it was 18.6%. Also, in the experiment on KM12 colon, the growth is 42.3%.

Values taken from PubChem BioAssay (NCI).
